This is a sample that favours compounds with a hit; in the whole collection about 3.9% have one here.
Yeast superoxide = lowers age-related superoxide in aged yeast cells | S. cerevisiae aged cells, superoxide DHE fluorescence; active compounds read low | superoxide response (% of plate mean), % at 10 µM | 330,000 tested, 0.18% active | AID 2690;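 active = superoxide response under a set limit, about three screen SD below normal, cut at about 65% in these data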;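 also: yeast aged for seven days with compound at 30 °C before DHE staining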
PLC-gamma1 inh = blocks human PLC-gamma1 enzyme activity; P19174; purified PLC-gamma1, fluorogenic substrate, fluorescence; 370,000 tested, 0.84% active; inhibition, % at 12.2 µM; in the data active = inhibition above about 9.5%
Target sequence (P19174 whole entry, looked up): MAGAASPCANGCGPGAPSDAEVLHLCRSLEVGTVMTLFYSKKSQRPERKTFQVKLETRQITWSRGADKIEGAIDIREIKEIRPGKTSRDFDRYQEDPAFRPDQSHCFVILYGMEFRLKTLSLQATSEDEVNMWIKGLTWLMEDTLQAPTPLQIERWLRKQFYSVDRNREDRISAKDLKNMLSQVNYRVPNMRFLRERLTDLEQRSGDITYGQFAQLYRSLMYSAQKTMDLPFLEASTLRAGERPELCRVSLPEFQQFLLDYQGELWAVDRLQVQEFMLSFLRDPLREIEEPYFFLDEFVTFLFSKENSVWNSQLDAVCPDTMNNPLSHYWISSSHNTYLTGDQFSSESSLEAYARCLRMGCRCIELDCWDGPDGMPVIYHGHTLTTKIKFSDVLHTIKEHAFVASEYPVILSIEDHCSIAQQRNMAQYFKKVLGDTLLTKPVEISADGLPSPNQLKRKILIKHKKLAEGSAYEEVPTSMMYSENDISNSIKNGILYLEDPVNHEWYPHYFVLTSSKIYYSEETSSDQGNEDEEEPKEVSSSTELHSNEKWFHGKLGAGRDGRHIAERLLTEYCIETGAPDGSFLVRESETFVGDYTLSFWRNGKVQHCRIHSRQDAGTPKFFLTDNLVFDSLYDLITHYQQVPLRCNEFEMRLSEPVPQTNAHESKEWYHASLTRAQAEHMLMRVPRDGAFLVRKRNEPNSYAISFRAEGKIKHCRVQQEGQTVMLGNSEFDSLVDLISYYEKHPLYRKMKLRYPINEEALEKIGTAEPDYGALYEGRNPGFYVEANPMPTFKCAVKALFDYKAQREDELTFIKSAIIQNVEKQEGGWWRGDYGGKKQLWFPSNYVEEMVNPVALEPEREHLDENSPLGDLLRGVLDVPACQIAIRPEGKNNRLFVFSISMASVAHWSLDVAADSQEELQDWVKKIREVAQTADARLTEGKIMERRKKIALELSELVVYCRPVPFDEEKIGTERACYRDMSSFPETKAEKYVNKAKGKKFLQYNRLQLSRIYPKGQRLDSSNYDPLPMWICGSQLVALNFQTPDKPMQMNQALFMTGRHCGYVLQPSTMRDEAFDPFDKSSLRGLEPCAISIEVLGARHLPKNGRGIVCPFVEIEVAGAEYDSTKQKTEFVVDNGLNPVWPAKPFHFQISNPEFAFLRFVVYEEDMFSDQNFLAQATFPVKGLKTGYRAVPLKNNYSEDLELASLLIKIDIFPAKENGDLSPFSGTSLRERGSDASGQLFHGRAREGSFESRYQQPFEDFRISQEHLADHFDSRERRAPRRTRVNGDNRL
sPLA2-III inh = Blocks human group III sPLA2 activity; inhibition, % at 12.2 µM; Q9NZ20; QFRET BODIPY PC-A2 liposome hydrolysis, fluorescence; 370,000 tested, 0.56% active;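 active = inhibition above mean plus 3 SD of compounds lying within the high and low control bounds, cut at about 19% in these data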
HIF activator = HIF pathway transcriptional activation; U2OS HRE-luciferase reporter, luminescence; normalized: DMSO 0%, desferrioxamine 100%; activation, % at 7.5 µM (by protocol); 300,000 tested, 0.32% active; AID 1910;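 active = mean activation of at least 10% of the iron chelator positive control signal, with at least half of replicates also reaching 10%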
PLC-beta3 inh = PLC-beta3 (human) inhibition, primary screen; Q01970; inhibition, % at 12.2 µM; Purified PLC-beta3, fluorogenic substrate, fluorescence; 370,000 tested, 0.18% active; in the data active = inhibition above about 11%
AHR activator = activators of human aryl hydrocarbon receptor. P35869. AHR-responsive luciferase reporter cells, luminescence. activation, % at 5 µM. 320,000 tested, 2.5% active. AID 2796; in the data active = activation above about 47%
Numbers stand for hits; . = inactive; / = not tested or not shown.

SMILES | Yeast superoxide | PLC-gamma1 inh | sPLA2-III inh | HIF activator | PLC-beta3 inh | AHR activator
CCC(Sc1nc2n[nH]c(C)c2c(=N)n1-c1cccc(Cl)c1)C(=O)NCCOC (configuration not stated) | . | . | . | . | . | 63
Cc1cc(/C=C(\C#N)C(=O)NCc2ccco2)c(C)n1-c1cccnc1 | . | . | . | . | . | 70
CCN1CCN(C(=O)c2sc3ncnc(N4CCc5ccccc5C4)c3c2C)CC1 | . | . | . | . | . | 48.9
NC(=O)c1cc2ccccc2o/c1=N/NC(=O)c1ccccc1 | . | . | . | . | . | 51
COc1ccc(N(C(=O)c2ccc(S(=O)(=O)N3CCCC3)cc2)C2C=CS(=O)(=O)C2)cc1 (configuration not stated) | . | . | . | . | . | .
COC(=O)c1[nH]c2ccccc2c1NC(=O)c1ccccc1F | . | . | . | . | . | .
CCCC(=O)Nc1nc(C)c(-c2csc(Nc3ccc(Cl)cc3)n2)s1 | / | . | . | . | . | 65.3
O=C(c1ccccc1F)N1CCN(C(=O)C2CC2)CC1 | . | . | . | . | . | .
Nc1nc2c(ncn2[C@@H]2O[C@H](C(=O)NCC(c3ccccc3)c3ccccc3)[C@@H](O)[C@H]2O)c(=O)[nH]1 | / | . | . | / | . | /
CSCCC(NC(=O)c1ccccc1Cl)C(=O)N1CCC1 (configuration not stated) | . | . | . | . | . | .
O=S1(=O)c2ccc(N3CCCC3)cc2Oc2ccccc2CN1Cc1cn(Cc2ccc(C(F)(F)F)cc2)nn1 | / | . | . | / | . | /
COc1ccc2nc(SCC(=O)N3CC(=O)Nc4ccccc43)c(C#N)cc2c1 | . | . | . | . | . | .
CC1=NN(c2ccc(S(=O)(=O)O)cc2C)C(=O)C1 | . | . | . | . | . | .
Cc1cc(C(=O)CN2C(=O)C(=O)N(Cc3ccccc3)C2=O)c(C)n1-c1ccccc1F | . | . | . | . | . | .
Cc1nsc(Nc2ccc([N+](=O)[O-])cc2)c1C#N | . | . | . | . | . | .
CCOc1ccccc1N(CC)C(=O)c1cc2c(s1)-c1ccccc1S(=O)(=O)C2 | / | . | . | / | . | /
Cc1ccc(-c2nc3ncccn3c2Nc2ccccc2C)o1 | . | . | . | . | . | .
CC(NC(=O)Nc1ccc2c(c1)OCO2)C1CCCO1 (configuration not stated) | . | . | . | . | . | 66
Cc1ccsc1/C=C/c1ccc2cccc(O)c2n1 | . | . | . | . | . | 94
Cc1nn(-c2ccccc2)c2sc(C(=O)NNC(=O)COc3ccccc3)cc12 | . | . | . | . | . | 58
COc1ccc(-c2nc(C#N)c(NCCCn3ccnc3)o2)cc1OC | . | . | . | . | . | 69.6
COc1ccc(CCNC(=O)c2cc3c(=O)n(C)c4ccccc4c3n2C)c(OC)c1 | 61.3 | . | . | . | . | .
COc1ccccc1N=Nc1nc(-c2ccccc2)c(-c2ccccc2)[nH]1 | . | . | . | . | . | .
Cc1cc(C)cc(NC(=O)Nc2ccc3ccccc3n2)c1 | . | . | . | . | . | 56
CN1CC(O)([C@H](Cc2ccccc2)NC(=O)OC(C)(C)C)OCC1C(=O)NCc1cccc2ccccc12 (some centres not stated) | / | . | . | / | . | /
SMILES | Yeast superoxide | PLC-gamma1 inh | sPLA2-III inh | HIF activator | PLC-beta3 inh | AHR activator
O=C1N/C(=C/c2ccc(N3CCOCC3)cc2)C(=O)N1Cc1ccc(F)cc1 | . | . | . | . | . | 51
Cc1ccc(C)c(CNS(=O)(=O)c2ccc3c(c2)C(C)(C)C(=O)N3C)c1 | . | . | . | 12 | . | .
O=C(Nc1ccccc1)Nc1csc2ccccc12 | 62.6 | . | . | . | . | 61.2
COc1ccc(CC(=O)OCC(=O)Nc2c(C)n(C)n(-c3ccccc3)c2=O)cc1OC | . | . | . | / | . | .
Cc1ccc(S(=O)(=O)N2CCN(C(=O)COC(=O)COc3ccc(Cl)c(C)c3)CC2)c(C)c1 | / | . | . | / | . | /
Cc1cc(C(=O)N/N=C/c2cccc(Cl)c2Cl)no1 | . | . | . | . | . | 47
O=C(O)c1cc(-c2ccccc2)nn1CC1CC(c2cccc([N+](=O)[O-])c2)=NO1 (configuration not stated) | . | 9.9 | . | . | . | .
C=CCN1CCN(C(=O)c2cc3c(s2)CCC(CC)C3)CC1 (configuration not stated) | . | 9.7 | . | . | . | .
COc1ccc(S(N)(=O)=O)cc1C(=O)N(C)CC(=O)Nc1ccc(N2CCOCC2)cc1 | . | . | . | . | . | .
CCCN(CCC)C(=S)NC(=O)c1ccc(Cl)cc1Cl | . | 12.9 | . | . | . | .
CC(C)(C)c1cc(C(=O)N/N=C/c2ccc(-c3ccccc3[N+](=O)[O-])o2)n[nH]1 | . | . | . | . | . | 50.2

Screening results deposited in PubChem BioAssay by several laboratories.
